# Mtb hypoxia rep – Mtb hypoxia fluorescent reporter inhibition; AID 1159583; 300,000 tested, 0.1% active; fluorescence inhibition, % (test concentration not listed); M. tuberculosis hypoxia-regulated fluorescent reporter, fluorescence; in the data active = fluorescence inhibition mostly above about 23%, no sharp cut-off; inactive = mostly below about 17%
# Rv3671c protease – inhibits the M. tuberculosis serine protease Rv3671c | P9WHR9 | inhibition, % at 5.96 µM | 320,000 tested, 0.048% active | AID 2606; in the data active = inhibition above about 38%;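 also: extracellular domain of Rv3671c used as enzyme; 0% = enzyme with DMSO and 100% = no enzyme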
# UGM FP inh – inhibitors of M. tuberculosis UDP-galactopyranose mutase | P9WIQ1 | purified UGM, fluorescence polarization probe displacement | inhibition, % at 10 µM | 320,000 tested, 0.06% active | AID 504406; in the data active = inhibition above about 10%, passing the limit was not always enough
# FBA Mtb inh – inhibitors of M. tuberculosis fructose-bisphosphate aldolase. AID 588726. inhibition, % at 1 µM. 360,000 tested, 2.3% active. purified M. tuberculosis FBA, fluorescence read-out. P9WQA3; in the data active = inhibition above about 27%;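 also: 0% = vehicle and 100% = reference inhibitor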
# Target sequence (P9WQA3 whole entry, looked up): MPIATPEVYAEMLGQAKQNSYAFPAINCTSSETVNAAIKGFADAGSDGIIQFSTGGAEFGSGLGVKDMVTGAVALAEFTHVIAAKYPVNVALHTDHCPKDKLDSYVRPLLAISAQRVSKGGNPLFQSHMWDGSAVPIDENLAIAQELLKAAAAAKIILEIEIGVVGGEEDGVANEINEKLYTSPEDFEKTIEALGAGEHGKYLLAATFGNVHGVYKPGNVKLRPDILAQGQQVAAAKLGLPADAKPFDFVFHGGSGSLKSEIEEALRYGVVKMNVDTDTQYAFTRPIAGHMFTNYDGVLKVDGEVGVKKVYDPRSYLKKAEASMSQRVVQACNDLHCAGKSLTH
# FadD28 FP inh – M. tuberculosis FadD28 bisubstrate binding inhibition; inhibition, % at 12.5 µM; AID 588549; FadD28 bisubstrate probe binding, fluorescence polarization; 360,000 tested, 0.22% active; in the data active = inhibition above about 8.5%, passing the limit was not always enough
# GDH-TPI counter – inhibits GDH-TPI coupling enzymes, artifact for Mtb FBA screen. GDH-TPI coupled enzyme counterscreen, NADH absorbance. inhibition, % at 4.8 µM. 360,000 tested, 1.2% active; in the data active = inhibition above about 30%;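 also: 0% = DMSO wells and 100% = wells lacking the enzyme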
# Active calls of the source: *; x = not tested or not shown; + = active, no number. An excerpt weighted towards active compounds, which were near 3.5% of everything screened.
SMILES,Mtb hypoxia rep,Rv3671c protease,UGM FP inh,FBA Mtb inh,FadD28 FP inh,GDH-TPI counter
Cc1cc(NC(=O)CCC(=O)N(c2ccccc2)C(C(=O)NC2CCCC2)c2ccccc2)no1 (stereo not given),x,1,1,6,-3,-6
COC(=O)c1cccc(Cn2c(Cl)c(/C=N/NC(=O)c3ccco3)sc2=O)c1,x,-6,-1,-2,0,35*
CCOC(=O)CSC1=Nc2ccccc2C2=NC(CC(=O)NCc3cccs3)C(=O)N12 (stereo not given),6,-1,4,5,1,9
CCCOc1ccc(C=NNC(=O)C2CC2)c(OCCC)c1,6,x,x,x,x,x
COc1ccc2c(-c3ccc(S(N)(=O)=O)cc3)c(-c3ccc(S(C)(=O)=O)cc3)sc2c1,-2,-16,x,+,0,12
COc1ccc(S(=O)(=O)Cc2ccc(C(=O)NCc3ccco3)o2)cc1,x,1,1,0,0,1
COC(=O)Cc1c(C)c2ccc(OCC(=O)c3ccc(OC)c(OC)c3)cc2oc1=O,-1,-17,-2,x,x,x
CC1CCN(C2(O)C(=O)Nc3ccc([N+](=O)[O-])cc32)CC1 (stereo not given),x,-4,0,0,-1,32*
Cc1ccc2cc(C#N)c(NCc3ccco3)nc2c1,0,-4,0,116*,0,5
C#CCOCCOCCOCCNc1nc(N2CCN(C(=O)C(CCC(=O)O)n3cc(C(N)CCCCN)nn3)CC2)nc(N2CCN(C(=O)C(CCCCN)n3cc(C(N)C(C)CC)nn3)CC2)n1 (stereo not given),13,x,x,x,x,x
CCn1c(=N)c(C(=O)NC)cc2c(=O)n3cccc(C)c3nc21,x,x,x,+,1,11
CC(=O)c1ccc(-c2ccc(C(=O)NC3CC(C)(C)NC(C)(C)C3)o2)cc1,-2,3,-1,180*,0,44*
CC(C)(C)[C@]1(O)CCN2CC3c4ccccc4CCc4cccc(c43)C2C1 (stereo not given in full),-13,x,x,x,x,x
COc1cc(-c2nnc(-c3cccs3)o2)cc(OC)c1OC,x,-9,0,12,-1,22
CC(=O)c1ccc(-c2ccc(C(=O)NCC3CCCO3)o2)cc1 (stereo not given),9,1,x,+,-3,17
COC(=O)C1=C(c2c(C)noc2C)CC2CCC1N2C(=O)NC1CCCCC1 (stereo not given),7,x,x,x,x,x
CCC(=O)Nc1nc2ccc([N+](=O)[O-])cc2s1,6,5,-2,3,-1,31*
O=C(N/N=C/c1c(O)n(CCc2ccccc2)c(=O)[nH]c1=O)c1ccncc1,-4,-10,1,2,0,28
Nc1c(C(=O)NN=Cc2cccnc2)cnn1-c1ccccc1,0,x,x,x,x,x
CC1Cc2cc(/C(O)=C3/C(=O)C(=O)N(CCCn4ccnc4)C3c3ccc(F)cc3)ccc2O1 (stereo not given),-3,3,5,2,0,32*
Cn1ccc2c(-c3ccc4c(c3)OCCO4)cc3c(c21)C1CCC3C1 (stereo not given),x,x,x,1,0,x
CC(=NNC(=O)c1ccc(C)cc1)C1C(=O)c2ccccc2C1=O,-1,x,x,x,x,x
COc1ccc2c(c1)[nH]c1c(=O)n(/N=C/c3ccc(OC)c(CN4CCCC4)c3)cnc12,x,1,-3,2,-1,54*
CC(C)CC(=O)OC(C)(C)C1Cc2c(ccc3ccc(=O)oc23)O1 (stereo not given),6,x,x,x,x,x
CCC1C(=O)OCC1Cc1cncn1C (stereo not given),-2,x,x,x,x,x
SMILES,Mtb hypoxia rep,Rv3671c protease,UGM FP inh,FBA Mtb inh,FadD28 FP inh,GDH-TPI counter
O=C1C=C(c2ccc3[nH]ccc3c2)CCC1,-6,1,-1,-2,-2,35*
CCCCCCCCCCCCCCCCn1cc[n+](CC(C)=O)c1,15,x,x,-1,36*,-10
O=C(ON=Cc1ccc(N2CCOCC2)c([N+](=O)[O-])c1)c1ccc(F)cc1,5,x,x,x,x,x
CC(NC(=O)c1ccccc1N)c1ccccc1 (stereo not given),14,-5,-1,47*,-5,-5
Cc1cccc(-c2nc3cc(NC(=O)C4CCCO4)ccc3o2)c1 (stereo not given),4,2,4,114*,-3,-4
COc1ccccc1-c1coc2c(CN(C)C)c(O)ccc2c1=O,10,4,0,188*,-2,22
COCCNC(=O)C1CCN(S(=O)(=O)c2c(C)noc2/C=C/c2cccs2)CC1,3,9,2,0,-1,39*
Nc1ccc(C(=O)N/N=C/c2c[nH]c3ccccc23)cc1,x,-5,1,0,0,41*
CCc1c(C)c2cc(Cl)c(O)c(CN(C)C)c2oc1=O,10,-3,0,x,1,32*
Cc1c(CC(=O)NCC(=O)O)c(=O)oc2cc3c(cc12)CCC(C)(C)O3,-15,-9,1,+,0,30
O=C(N/N=C/c1ccc(Br)s1)c1ccccc1[N+](=O)[O-],x,-2,4,-3,-9,38*
CCOc1cc(C=Nn2cnnc2)ccc1OS(=O)(=O)c1ccccc1,10,x,x,x,x,x
Cc1onc(-c2ccccc2)c1C(=O)NC(=S)NNC(=O)c1ccncc1,2,15,-1,4,0,13
COc1ccc(CNC(=S)Nc2ccc(F)c(Cl)c2)cc1,-2,-4,2,1,-5,-5
CC(C)CCn1c(=O)c2ccccc2n2c(CCl)nnc12,36*,7,1,4,-1,13
O=C(NN=Cc1ccc([N+](=O)[O-])o1)c1cn(-c2ccccc2)nc1-c1ccccc1,-9,x,x,x,x,x
Cc1ccccc1OCCCn1cc(C(=O)C(=O)N2CCOCC2)c2ccccc21,-6,-1,-4,152*,1,11
COc1ccc2c(c1)c1nc3ccccc3nc1n2CC(=O)OC(C)C,-1,3,19*,0,-3,10
CCc1ccc(S(=O)(=O)ON2C(=O)c3ccccc3C2=O)cc1,-2,x,x,30*,0,14
COc1ccccc1-n1c(=S)sc2c(=O)n(Cc3ccco3)c(SC)nc21,3,-6,0,0,-1,40*
CCOC(=O)c1sc(=S)n(C)c1NC(=O)c1ccccc1Cl,11,-11,-1,0,-3,40*
COc1ccc(-c2oc3cccnc3c2C#CC2(O)CCCCC2)cc1,x,-40,-1,+,-9,34*
CCCC(=NNC(=O)c1ccc(CSc2nncn2C)cc1)c1ccccc1,9,x,x,x,x,x
COc1ccc(N=Cc2c(O)n(C)c(=O)n(C)c2=O)cc1,-2,1,3,1,-2,26
O=C1c2ccccc2NC(c2cccc([N+](=O)[O-])c2)N1CCc1ccccc1 (stereo not given),15,11,-1,-2,-3,4
